In PubChem BioAssay AID743398 (Broad Institute, 2014) one finds activation data, which are given here for 23 compounds.

In all, about 300,000 compounds went through this assay and about 3,600 (1.2%) were called active. The full list was thinned out, with actives kept by preference. Values without a mark were called inactive. Rule as the data show it: active = activation above about 30% (passing the limit was not always enough); inconclusive = no clear call, values can overlap the other calls.

The assay can be described thus: activation of beta-catenin signaling reporter – cell-based, plate reader, single point, primary screen (AID 743398).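 Also: 0% = neutral control wells and 100% = positive control wells.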 As to conditions: Wnt/beta-catenin reporter cell assay, activator, at 9.35 µM, active compounds read high.
In the case of `c1ccc(CNCc2ccc(CNCc3ccccc3)cc2)cc1`, the activation is 0.235%.
`COc1cccc(/C=N/Nc2ccc(Cl)nn2)c1`: the activation was 10.5%.
With `CCOC(=O)[C@]12CCCC=C1N(Cc1cccc3ccccc13)C(=O)[C@H](CC(=O)NCC13CC4CC(CC(C4)C1)C3)C2`, the activation was -3.35%.
Consider `CC(C)Cc1cc(C(=O)NCCc2ccccc2)no1`, for which the activation was 28.6%.
For `COc1ccc(C2=CN(Cc3ccccc3)C(c3ccc(OC)cc3)CC2=O)cc1` (stereo not drawn), the activation was -3.3%.
Take `CN(C(=O)COC(=O)c1cc(=O)[nH]c2ccccc12)C1CCCCC1`: the activation was 60.6% (active).
Regarding `CCCOc1ccc(F)cc1-c1cc(C(=O)Nc2ccc(F)c(Cl)c2)[nH]n1`, the activation was -0.991%.
For the compound `Cc1cc(C)nc(N2CCC(C(=O)Nc3ccc4c(c3)OCCO4)CC2)n1`, the activation was -5.24%.
Turning to `CCOc1cc(/C=C2\C(=N)N3N=C(C)SC3=NC2=O)ccc1OCCOc1ccccc1`, the activation was 0.097%.
On to `Cc1ccc(-n2c(C)cc(/C=C(\C#N)C(=O)NCC3CCCO3)c2C)cc1` (stereo not drawn), for which the activation is 38.2% (active).
The same measure for `CCOC(=O)[C@H]1Nc2ccc(Cl)cc2[C@@H]2[C@H]1C1CC(c3ccccc31)N2C(=O)OCc1ccccc1` (stereo partly drawn): -1.09%; for `Cc1cc(CO)nn1-c1ccc([N+](=O)[O-])cc1`: 3.25%.
For `COc1cccc(NC(=O)C2(C)CCN2C(=O)CCC2CCCC2)c1` (stereo not drawn), the activation is -2.67%.
Consider `O=C(NCc1ccccc1)[C@@H]1CCCN1C(=O)[C@@H](NS(=O)(=O)c1ccc(F)cc1F)C1CCCCC1`, for which the activation was -0.246%.
For the compound `Cc1[nH]c2ccccc2c1CC(=O)Nc1ccc(Nc2cccnc2)c(-c2cccc(Cl)c2)c1`, the activation was -2.14%.
The figure for `O=S1(=O)c2c(cccc2N2CCCC2)O[C@H](COCc2ccccc2)CN1C1CC1` is -2.59%.
The same measure for `O=C(CNC(=O)c1ccccc1)Oc1ccc([N+](=O)[O-])cc1`: -0.597%; for `CC1(C(=O)Nc2cccc3c2CCCC3)CCN1C(=O)C1(c2ccccc2)CC1` (stereo not drawn): -1.58%; for `Cc1cc(NC(=O)CSc2nc3c(cc2C#N)CCCCC3)no1`: 35.1% (active).
As for `CC1CCN(C(=O)c2ncn3c2C(=O)N[C@@H](C)C3)CC1`, the activation is -1.28%.
Take `CCN(CC)CCOc1ccc2c(c1)C(=NNC(=O)c1ccccn1)c1cc(OCCN(CC)CC)ccc1-2`: the activation was 54.2% (active).
The same measure for `COc1ccc2nc(N3CCN(C(=O)c4ccc([N+](=O)[O-])o4)CC3)sc2c1`: 2.35%; for `O=C(NC1CCCCC1)C(c1cc2ccccc2o1)n1c(=O)c(-c2ccco2)nc2ccccc21` (stereo not drawn): 2.44%.
